Source: PubChem BioAssay (NCATS)
Inconclusive results are not listed. Activity calls are given as the source filed them. Calls come from the whole dose curve; as a rule, active = well fitted cell-killing curve with a large enough effect; inconclusive = small, poorly fitted or top-dose-only effect, or effect the other way; inactive = flat fitted curve, though single readings scatter.

Experiments:
Assay in all cases: Primary qHTS to identify gynecologic anti-cancer compounds using libraries of approved drugs and bioactive compounds (AID 1345084); note: nearly all actives have a fitted effect of over 55% in size
Conditions in all cases: Gynecologic cancer cell panel viability, ATPlite luminescence, 48 h; series mostly up to 57.5 µM
[1] = tested on: OV90
Method in brief: (§1)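 Luminescence from the ATPlite ATP-monitoring reagent indicates viable cell number; lower signal means cytotoxicity. Cells received compound 16 h after seeding and were exposed for 48 h across five concentrations.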

[2] = tested on: PA-1
Method in brief: as §1

[3] = tested on: Tov-21-G
Method in brief: as §1

[4] = tested on: Tov112D
Method in brief: as §1

[5] = tested on: SKOV3
Method in brief: as §1
% is set by controls: 0 for no effect and ±100 for the full control effect.

C[C@@H](CC[C@@H]1[C@@]2(C)CCCC(C)(C)C2CC[C@@]1(C)O)CC(=O)O (some centres not stated)
inactive: Potency [1] | Potency [2] | Potency [3] | Potency [4]

C/C=C/C=C/C=C/C(=O)O[C@@H]1[C@@H](OC)C2=C(C(=O)N(C(CCC(=O)O)C(=O)O)C2)[C@@]2(C)CCCC(C)(C)[C@H]12 (some centres not stated)
inactive: Potency [1] | Potency [2] | Potency [3] | Potency [4]

CCOC(=O)c1ccc(NC2CCCCC2)c(N)c1
inactive: Potency [1] | Potency [2] | Potency [3] | Potency [4]

COc1c(C)c(OCC=C(C)C)cc2c1CNC2=O
inactive: Potency [1] | Potency [5] | Potency [3] | Potency [4]

Cc1ccc2[nH]c(=O)c(C3=NN(C(=O)CCC(=O)O)C(c4ccc(Br)cc4)C3)c(-c3ccccc3)c2c1 (configuration not stated)
inactive: Potency [1] | Potency [2] | Potency [3] | Potency [4]

CC(=O)OC1CC(=O)C2(C)C3CC4=C(OC(C)CC4=O)OC3(C)CCC2C1(C)C (configuration not stated)
inactive: Potency [1] | Potency [2] | Potency [3] | Potency [4]

OC[C@@]1(O)CO[C@@H](OC[C@H]2O[C@@H](OCc3ccccc3)[C@H](O)[C@@H](O)[C@@H]2O)[C@@H]1O
inactive: Potency [1] | Potency [2] | Potency [3] | Potency [4]

CC/C=C/C=C/C1(C)OC(CC(CO)OC)=CC1=O (configuration not stated)
inactive: Potency [1] | Potency [2] | Potency [3] | Potency [4]

CCC(C)/C=C(C)/C=C/C1=CC2=C(Cl)C(=O)C(C)(OC(C)=O)C(=O)C2=CN1C(CCCN=C(N)N)C(=O)O (configuration not stated)
inactive: Potency [1] | Potency [5] | Potency [3] | Potency [4]

CC(C)=CCC[C@](C)(O[C@@H]1O[C@H](CO[C@@H]2O[C@@H](CO)[C@H](O)[C@H]2O)[C@@H](O)[C@H](O)[C@H]1O)[C@H]1CC[C@]2(C)[C@@H]1[C@H](O)C[C@@H]1[C@@]3(C)CC[C@H](O[C@@H]4O[C@H](CO)[C@@H](O)[C@H](O)[C@H]4O[C@@H]4O[C@H](CO)[C@@H](O)[C@H](O)[C@H]4O)C(C)(C)[C@@H]3CC[C@]12C
inactive: Potency [1] | Potency [5] | Potency [3] | Potency [4]

O=C(O[C@@H]1O[C@H](CO)[C@@H](O)[C@H](O)[C@H]1O)c1ccccc1
inactive: Potency [1] | Potency [5] | Potency [3] | Potency [4]

COc1ccccc1Oc1c(NS(=O)(=O)c2ccc(C)cn2)nc(-c2ccncc2)nc1OC
inactive: Potency [1] | Potency [2] | Potency [3] | Potency [4]

CC1(C)CC[C@]2(C(=O)O)CC[C@]3(C)C(=CCC4[C@@]5(C)CC[C@H](O[C@H]6O[C@H](C(=O)O)[C@@H](O)[C@H](O[C@@H]7O[C@H](CO)[C@H](O)[C@H](O)[C@H]7O)[C@H]6O)C(C)(C)C5CC[C@]43C)[C@@H]2C1 (some centres not stated)
inactive: activity change, negative = cytotoxicity [1] -6.58% [at 11.6 µM] | activity change, negative = cytotoxicity [2] 2% [at 11.6 µM] | activity change, negative = cytotoxicity [3] 6.29% [at 11.6 µM] | activity change, negative = cytotoxicity [4] -0.0817% [at 11.6 µM]

COC(=O)C1=CO[C@@H](O[C@@H]2O[C@H](CO)[C@@H](O)[C@H](O)[C@H]2O)[C@H]2[C@@H]1C=C[C@]21C=C([C@H](C)OC(=O)/C=C/c2ccc(O[C@@H]3O[C@H](CO)[C@@H](O)[C@H](O)[C@H]3O)cc2)C(=O)O1
inactive: Potency [1] | Potency [5] | Potency [3] | Potency [4]

COC(=O)C1=COC(OC2OC(CO)C(O)C(O)C2O)C2C(C)CC(=O)C12O (configuration not stated)
inactive: Potency [1] | Potency [5] | Potency [3] | Potency [4]

Cc1ccc(-n2nc(C(C)(C)C)cc2NC(=O)Nc2cc(COc3cccnc3)[nH]n2)cc1
inactive: Potency [1] | Potency [5] | Potency [3] | Potency [4]

COC(=O)[C@H](Cc1ccc([N+](=O)[O-])cc1)NC(=O)c1cccc2ccccc12
inactive: Potency [1] | Potency [2] | Potency [3] | Potency [4]

CC1(C)CC[C@]2(C(=O)O)CC[C@]3(C)C(=CCC4[C@@]5(C)C(=O)C[C@H](O)[C@@](C)(CO)C5CC[C@]43C)[C@@H]2C1 (some centres not stated)
inactive: Potency [1] | Potency [5] | Potency [3] | Potency [4]

C=C1C2(C)CC3C4(C)C=CC(=O)OC(C)(C)C4CCC3(C)C1(C(=O)OC)C(=O)C(C)(O)C2=O (configuration not stated)
inactive: Potency [1] | Potency [2] | Potency [3] | Potency [4]

CC[C@@H]1[C@H]2CCCCN3C(=O)C[C@H]([C@@H]4[C@H]1OC(=O)[C@H]4C)[C@@H]23
inactive: Potency [1] | Potency [2] | Potency [3] | Potency [4]

C=C1CC[C@H]2[C@@](C)(CCC(OC3OC(CO)C(O)C(O)C3O)[C@@]2(C)CO)C1C(=O)CC1=CCOC1=O (some centres not stated)
inactive: Potency [1] | Potency [2] | Potency [3] | Potency [4]

CC1=C[C@@H]2[C@H]3[C@@H]4O[C@@](C)(CC[C@H]4O)[C@H]3CC(=O)[C@]23C(=O)N[C@@H](CC(C)C)[C@@H]3[C@@H]1C
inactive: Potency [1] | Potency [2] | Potency [3] | Potency [4]

C=CC(C)(O)C1CC2C3(C)CCCC(C)(C)C3C(O)C(O)C2(C)O1 (configuration not stated)
inactive: Potency [1] | Potency [2] | Potency [3] | Potency [4]
